HCV inhibitor: HCV inhibition | actives 3.4% (n = 340,000) | AID 651820 | Potency, µM (top dose mostly 41.8 µM), inactives show at the top dose activity change, negative = inhibition, actives largely listed as inhibitors | Huh7.5.1 HCVcc-Cre infection, luciferase reporter, 44 h
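Compounds are dispensed onto cells plated 4 h earlier at 1,000 per well, with HCVcc-Cre virus (about 0.5 moi) added next. Following 44 h of culture, luminescent signal is measured for 15 sec after 15 min with substrate at room temperature.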
AmpC inh no detg: inhibitors of E. coli AmpC beta-lactamase without detergent; AmpC nitrocefin hydrolysis, absorbance 480 nm, 0.0001% Triton; actives 0.52% (n = 330,000); Potency, µM (top dose mostly 57.1 µM), for the others: top-dose activity change, negative = inhibition, actives largely listed as inhibitors; P00811; AID 485341;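 note: plate controls were no compound for no effect and no enzyme for full effect; nearly all actives have a fitted effect of over 20% in size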
Target sequence (P00811 whole entry, looked up): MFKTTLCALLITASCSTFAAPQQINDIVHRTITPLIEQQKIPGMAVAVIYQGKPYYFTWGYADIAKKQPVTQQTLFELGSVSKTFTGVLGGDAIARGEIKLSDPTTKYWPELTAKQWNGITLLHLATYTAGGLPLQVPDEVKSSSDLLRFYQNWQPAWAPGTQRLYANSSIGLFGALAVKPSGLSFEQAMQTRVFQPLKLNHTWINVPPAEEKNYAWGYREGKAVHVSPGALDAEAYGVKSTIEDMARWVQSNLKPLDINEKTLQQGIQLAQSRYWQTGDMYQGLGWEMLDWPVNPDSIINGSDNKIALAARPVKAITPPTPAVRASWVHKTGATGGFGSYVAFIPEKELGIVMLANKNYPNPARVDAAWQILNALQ
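20 mM phosphate pH 7.0 + 0.01% (detergent screen) or 0.0001% Triton X-100; 5.3 nM AmpC reagent; cpd preinc 15 min RT; nitrocefin (800 uM stock) to start; A480 q20 s × 4 min; Activity was normalised to no-enzyme and no-compound control wells.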
Pf growth 96h: P. falciparum growth inhibition at 96 hours; P. falciparum luciferase reporter growth, 96 h; Potency, µM (highest dose often 28.7 µM), inactives show at the highest dose activity change, negative = inhibition, most hits filed as inhibitors; actives 6.9% (n = 320,000); AID 504834
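Two-generation exposure (96 h) targets delayed-death phenotype. Reporter parasites carrying integrated firefly luciferase, in red cells at 2% hematocrit and 0.05% parasitemia final, kept at 37 C, 5% CO2; luminescence loss indicates inhibition.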
Pf growth 48h: inhibits P. falciparum growth in the first generation, 48 h | actives 5.9% (n = 310,000) | Potency, µM (doses to about 28.7 µM), for the others: top-dose activity change, negative = inhibition, hits mostly inhibitors | P. falciparum luciferase growth in erythrocytes, 48 h
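Read-out is firefly luciferase luminescence from an integrated reporter in P. falciparum, so falling signal marks reduced parasite growth. Infected erythrocytes were at 2% hematocrit and 0.1% parasitemia (final) in Albumax-supplemented RPMI 1640.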
AmpC detergent: inhibitors of E. coli AmpC beta-lactamase with detergent | P00811 | AmpC hydrolysis of nitrocefin, absorbance 480 nm, 0.01% Triton | Potency, µM (doses to about 114 µM), inactives show at the highest dose activity change, negative = inhibition, most hits filed as inhibitors | actives 0.041% (n = 370,000);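 note: 0% = no-compound wells and -100% = no-enzyme wells; nearly all actives have a fitted effect of over 25% in size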
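AmpC (5.3 nM in the dispensed reagent) in 20 mM phosphate pH 7.0 with 0.01% (detergent screen) or 0.0001% Triton X-100 was preincubated with compounds for 15 min at room temperature. Nitrocefin was then added from an 800 uM solution, and hydrolysis was followed at 480 nm.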
AMA1 RON2 block: AMA1-RON2 (P. falciparum) interaction inhibition. AlphaScreen AMA1-biotinylated RON2 peptide binding. Potency, µM (doses to about 58.2 µM), inactives show at the highest dose activity change, negative = inhibition, actives largely listed as inhibitors. actives 0.2% (n = 360,000). AID 720542;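 note: 0% = vehicle wells and -100% = peptide control; nearly all actives have a fitted effect of over 45% in size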
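AMA1 (3D7) with his tag at 25 nM final met compounds first, then biotinylated RON2 peptide at 25 nM; detection used donor plus acceptor beads, 10 µg/mL apiece, read by AlphaScreen after 30 min at room temperature.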
* = called active by the depositor; ? = inconclusive; / = no result given; [ ] = remark or other dose. Rows were chosen to be rich in hits. Some 11% of all compounds tested hit in one or more screens of this group. Calls come from the whole dose curve; as a rule, active = well fitted curve in the direction sought with a large enough effect; inconclusive = small, poorly fitted or top-dose-only effect, or another doubt; inactive = no such curve, though single readings can be large; an effect the other way counts as inactive or inconclusive. Unless noted, % is set by controls: 0 for no effect and ±100 for the full control effect; potency is the fitted concentration of half-maximal effect.

SMILES | HCV inhibitor | AmpC inh no detg | Pf growth 96h | Pf growth 48h | AmpC detergent | AMA1 RON2 block
CCCOc1ncnc2c1[nH]c1ccc(C)cc12 | 13µM* | -4% | 349% | 16% | -4% | -4%
O=CNC1CCCc2c1[nH]c1ccc(Cl)cc21 (centres undefined) | 7.1µM* | 5% | / | 16% | -12% | -4%
Cc1ccc(N2C(=O)c3ccccc3C2C(=O)c2cc(C)ccc2O)cc1 (centres undefined) | -23% | -9% | 2.6µM* | 2.6µM* | -5% | -3%
COc1ccc(CCNS(=O)(=O)c2ccc(F)c(C(=O)Nc3ccc(Cl)cc3)c2)cc1OC | / | / | / | / | -4% | /
CN(Cc1ccccc1)C(=O)c1cccc(NC(=O)Cc2ccc(NC(=O)C3CCCN(C(=O)C4CCC4)C3)cc2)c1 (centres undefined) | -13%[8.37 µM] | / | / | / | / | -2%
Cc1ccccc1NC(=S)N1CCCC(c2nc3ccccc3[nH]2)C1 (centres undefined) | -24% | -15% | 0% | -17% | 4% | 3%
Cc1ccccc1OCCCCc1c(C)n[nH]c1C | / | 23% | 49% | -15% | -7% | -8%
O=C1c2ccc3c4c(ccc(c24)C(=O)N1CCCCO)C(=O)N(CCCCO)C3=O | 7.1µM* | 43% | -4% | 0.74µM* | -7% | -10%
CCC(COC)NCc1cn(-c2ccc(F)cc2F)nc1-c1ccccc1C (centres undefined) | 14% | 43% | 9% | ? | 1% | 6%
COCC(C)n1c(C)cc(C(=O)CN2C(=O)NC(Cc3c[nH]c4ccccc34)C2=O)c1C (centres undefined) | -14% | 66% | 5.2µM* | / | -5% | -15%
COc1ccc(-n2c(C)cc(C(=O)COC(=O)Cc3n[nH]c(=O)c4ccccc34)c2C)cc1 | ? | -51% | 2.1µM* | 12µM* | -3% | -10%
CC1=CC(C)(C)N(S(=O)(=O)c2ccc(C)cc2)c2ccc(C)cc21 | 26% | -47% | 10µM* | / | ? | -3%
Cc1nn(C)c(C)c1NC(=O)CCCSc1nc(-c2ccco2)cc(C(F)(F)F)n1 | 2.2µM* | 170% | ? | ? | -12% | -5%
COc1ccc(-n2c(C)cc(C(=O)CN3CCCCC3)c2C)cc1 | -11% | -9% | ? | ? | -6% | 0%
CCCCCCn1c(=O)[nH]c2c(c1=O)CCC2 | -5% | -21% | 16% | 4% | 4% | -14%
Cc1ccccc1-n1c(SCc2cc(=O)n3ccccc3n2)nc2[nH]ncc2c1=O | -12% | -2% | 13µM* | ? | 2% | 22%
COc1ccc(Cl)cc1NC(=O)CN1c2ccccc2CC1C (centres undefined) | 8.9µM* | -23% | -26% | ? | 4% | -20%
CCNC(=S)N=Nc1c(O)[nH]c2ccc(C(C)C)cc12 | ? | -35% | ? | ? | -3% | 22%
CCCCOc1ccc(NC2=NC3(CCCCC3)N=C(N)N2)cc1 | ? | -34% | 8% | 0.66µM* | -2% | -17%
O=C1/C(=C/c2ccc(C(=O)O)cc2)CCC/C1=C\c1ccc(C(=O)O)cc1 | 7% | -1% | 1.5µM* | 2.1µM* | 1% | 4%
O=C(Nc1ccccc1)C1=C[C@@H](C2CC2)C[C@@H](OCc2ccc(CO)cc2)O1 | 0.56µM* | 0% | 7% | 4% | -7% | 11%
Cc1cccc(NC(=O)c2oc3ccccc3c2NC(=O)c2cc(=O)c3ccc(C)cc3o2)c1 | / | / | / | / | 6% | /
CCOC(=O)C1=C(C)NC2=C(C(=O)CC(c3ccc(OC)c(OC)c3)C2)C1c1ccc(C)o1 (centres undefined) | 13µM* | 88% | ? | 1.2µM* | -11% | -11%
O=C(Nc1ccc(NC(=O)c2ccc(Cl)cc2Cl)cc1)c1ccc2c(c1)OCO2 | 12% | -7% | ? | 27% | -12% | 4%
Cc1cc(Nc2cccc(C(F)(F)F)c2)n2nc(C)nc2n1 | 1% | -6% | 0% | ? | 3% | 22%
SMILES | HCV inhibitor | AmpC inh no detg | Pf growth 96h | Pf growth 48h | AmpC detergent | AMA1 RON2 block
O=C1C=C(N(CCO)Cc2ccccc2)c2ccccc2C1=O | ? | -44% | 0% | 3.7µM* | -7% | -1%
CCOP(=O)(OCC)C(CC)N1CCOCC1 (centres undefined) | 10% | -7% | -14% | / | ? | -4%
COC(=O)C1OC(OC2CC[C@]3(C)C(CC[C@@]4(C)[C@@H]3CC=C3[C@@H]5CC(C)(C)CC[C@]5(C(=O)OC5OC(CO)C(O)C(O)C5O)CC[C@]34C)C2(C)C)C(O)C(O)C1O[C@H]1OCC(O)C(O)C1O (some centres undefined) | 10µM* | 22% | / | / | / | 0%
CCCCCCOc1ccc(CN2CCN(C)CC2)cc1 | 1.8µM* | 112% | -4% | 75% | ? | -10%
CCOC(=O)NCc1ccc(S(=O)(=O)Nc2ccccc2C)cc1 | -1% | -13% | 13µM* | / | -12% | 19%
Cc1ccc2oc(=O)c3cnn(CC(=O)N4CCN(c5cc(Cl)ccc5C)CC4)c3c2c1 | / | / | / | / | 10% | /
Cc1ccccc1NC(=O)CSc1nc(=O)n(CCN2CCOCC2)c2c1CCC2 | / | / | / | / | 3% | /
O=C(Cn1nnc(-c2ccccc2)n1)N/N=C/c1ccco1 | 13µM* | -13% | 306% | -19% | -18% | 1%
CCN1CCN(c2ccc(S(=O)(=O)N3CCCCC3)cc2NC(=O)c2ccc(C)c(C)c2)CC1 | ? | / | / | / | / | 22%
Cc1ccccc1-n1c(/C=C/c2ccc(O)cc2)nc2ccccc2c1=O | / | / | / | / | 19% | /
Cc1nn(C)c2c1c(-c1ccccc1)cc(=O)n2Cc1ccccc1C#N | / | / | / | / | 5% | /
COCCNC(=O)C(c1ccc(O)cc1)N(Cc1ccco1)C(=O)CCC(=O)Nc1ccccn1 (centres undefined) | -1% | -5% | 18% | -3% | -1% | 0%
O=C(Nc1cc(Cl)cc(Cl)c1)c1ccc(F)c(S(=O)(=O)NC2CCCCC2)c1 | / | / | / | / | 12% | /
Cc1cc(N2CCOCC2)nc2ccc(NC(=S)NC(C)C)cc12 | ? | 10% | 24% | 1%[0.00184 µM] | 5% | 10%
COc1ccc(C2=NN(c3nc(-c4ccccc4)c(CC(=O)O)s3)C(c3ccco3)C2)cc1 (centres undefined) | ? | 14µM* | ? | -9% | -14% | -4%
CCCCC(=O)Nc1nc(C)c(-c2csc(Nc3cc(Cl)ccc3OC)n2)s1 | -28% | -20% | 4.7µM* | 8.3µM* | -7% | 35%
COc1cc(C)ccc1OCCSc1nc2ccc(NC(=O)c3ccccc3F)cc2s1 | / | / | / | / | 5% | /
CC(NC(=O)COC(=O)c1cc2ccccc2cc1O)c1ccccc1 (centres undefined) | -9% | -37% | 60% | 4% | 0% | -14%
CCC(C)N(C(=O)Cn1nnc2ccccc21)C(C(=O)Nc1ccc(F)cc1)c1cccc(OC)c1 (centres undefined) | 28% | 69% | 10µM* | ? | -13% | -2%
C[C@]12CCC(=O)C=C1CCC1C2CC[C@@]2(C)C1CC[C@@]2(O)CC#N (some centres undefined) | 15% | -14% | -2% | / | -14% | 0%

High-throughput results from PubChem BioAssay.
